Bioassay records deposited in PubChem BioAssay by National Center for Advancing Translational Sciences (NCATS).
Many of the other results were omitted from the sample, so hits are more common in it than they were.
Pf Dd2 growth = Plasmodium falciparum Dd2 growth inhibition; P. falciparum Dd2 growth, SYBR Green, 72 h; Potency, µM (top dose mostly 28.9 µM), without a hit: at the highest dose activity, negative = inhibition, usual class: inhibitors; actives 4.3% (n = 120,000); active = well fitted inhibition curve with a large enough effect;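 note: plate controls were DMSO vehicle for no effect and reference drug for full effect; nearly all actives have a fitted effect of over 65% in size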
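Readout: SYBR Green fluorescence, 485 nm excitation, 535 nm emission, after ~16 h lysis at 37C. Before that, Dd2-infected red cells (2.5% hematocrit) grew 72 h with compound, 29 uM top final concentration.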
Numbers without * were called inactive; i = inactive; [ ] = another dose, or the depositor's remark. Potency is the fitted concentration of half-maximal effect.

SMILES	Pf Dd2 growth
Cc1c(-c2ccc(Cl)cc2)c(=O)oc2ccc(OC(=O)N3CCOCC3)cc12	i
COc1ccc(C2=NS(=O)(=O)N(C)C(C(=O)Nc3cc(C)ccc3O)=C2)cc1OC	-6%
CCOC(=O)C1(Cc2cccc(OC)c2)CCCNC1 (stereo not drawn)	11µM*
Cc1cccc(N(C)C(=O)CN2C(=O)NC3(CCCCC3)C2=O)c1	-7%
O=C(CC1CCCN(c2cn[nH]c(=O)c2)C1)Nc1ccc(F)cc1F (stereo not drawn)	27%
COc1cccc(-c2nc3cc4c(cc3cc2CN2CCOCC2)OCO4)c1OC	-30%
O=C(NC1CCN(c2cc(-c3ccc(F)cc3)[nH]n2)CC1)c1ccncc1	-20%
CCOC(=O)Cn1nc2n(c1=O)CCN(Cc1cc(C)ccc1C)C2=O	-11%
O=C(Cc1c[nH]c2ccccc12)NCC(=O)N1CCCCCNC(=O)CC1c1ccccc1 (stereo not drawn)	-17%
CCOc1cc(CN2CCC(C(Cc3ccccc3F)N(C)C(=O)c3cccs3)CC2)ccc1O (stereo not drawn)	4µM*
N#Cc1cccc(CN2Cc3[nH]cnc3C[C@H]2c2nc(-c3cccc([N+](=O)[O-])c3)no2)c1	13µM*
Cc1ccc(NCc2cccn2-c2nnc(N3CCC(C(=O)NCc4ccccc4C)CC3)s2)cc1	i
CC(=O)Nc1cccc(NC(=O)CSc2ccc(-c3sc(-c4ccccc4)nc3C)nn2)c1	8.9µM*
CO[C@@H]1COCC[C@H]1NC(=O)c1ccc(SCCO)cc1	1%
CN(CCc1ccccn1)C(=O)CCC[C@@H]1[C@H]2CCCN3CCC[C@@H](CN1C(=O)c1ccccc1)[C@@H]23	i
O=C1CC(c2ccccc2)N(Cc2ccncc2)CCCN(C(=O)C2CCCCC2)CCN1 (stereo not drawn)	-26%
O=C(CN1C(=O)CCc2cc(S(=O)(=O)N3CCOCC3)ccc21)NCc1ccc(Cl)cc1	i
CCC(=O)N1CCc2c(C(=O)N3CCCCC3)cccc21	27%
Cn1c(C(=O)NCCc2ccccn2)nc2nc(-c3ccccc3)c(Cl)cc21	i
O=C(c1c(F)cccc1Cl)N1C[C@@H](CO)[C@H](c2ccccn2)C1	-32%
CCOC(=O)C1CCN(C(=O)c2cc3ccc4cccnc4c3[nH]2)CC1	16%
CCN(CC)c1cc(CCC(=O)NCCOC)ccn1	3%
Cc1ccc(Nc2ccnc(N3CC4CCC(C3)N4CC(F)(F)F)n2)cc1	10µM*
COC(=O)N1CCCC(c2nn(-c3ccc(OC)cc3)c(=O)[nH]2)C1 (stereo not drawn)	i
COc1ccccc1NC(=O)Nc1ccnn1C1CCN(C(=O)CCN)CC1	-7%
SMILES	Pf Dd2 growth
CCN(CC)CCOC(=O)c1ccc(Nc2c3c(nc4ccccc24)CCC3)cc1	7.1µM*
CCOc1cc(C2C(C(=O)OC)=C(C)NC3=C2C(=O)c2ccccc23)ccc1OC (stereo not drawn)	10µM*
O=C(NCCCN1CCCCC1)c1[nH]c2ccccc2c1Sc1ccc(Cl)cc1	i
CCCCN(C(=O)C1CCC(CNS(=O)(=O)c2cccc3nsnc23)CC1)c1ccccc1 (stereo not drawn)	2.2µM*
Cc1cnc(C2CCC2)n1CCNC(=O)c1cc(C2CC2)[nH]n1	-4%
COc1ccc(-c2cc(-c3ccc(F)cc3)cn3cncc23)cc1	3.2µM*
CSCC(=O)NCCC[C@H](NC(=O)[C@@H]1[C@@H](NC(=O)Nc2cccc(SC)c2)CCN1C(=O)CSC)C(N)=O	2%
Cc1ccc(C(=O)N2CCC3(CC2)CNC(=O)c2ccccc2O3)cc1	i
COc1ccc2cc1Nc1ccc(cc1)C[C@H](NCC1CC1)C(=O)N(C)[C@@H](C(=O)NCc1ccccc1)C2	-25%
Cc1ncsc1CN1CCCCCNC(=O)CC1c1ccccc1 (stereo not drawn)	-2%
CC1=C[C@@H](CN2CCC[C@H]2CO)[C@H](C(C)C)C[C@H]1Cc1nnc(-c2cncn2C)o1	-33%[44.1 µM]
COc1cccc(C2Cn3nnc(-c4nc(-c5ccc(OC(C)C)cc5)no4)c3CO2)c1 (stereo not drawn)	-20%
CN(C)Cc1cc(C[C@@H]2C[C@H](NS(=O)(=O)c3ccc(F)cc3)C2(C)C)no1	-4%[44.1 µM]
Cc1cccc(C(=O)N2CCCCCCNC(=O)[C@@H]3CCCC[C@@H]32)c1	0%
CCC(=O)N1CCN(c2nc3c(s2)CC(C(=O)NCc2cccc(OC)c2)CC3)CC1 (stereo not drawn)	-4%
Clc1ccccc1C1Cn2cnc(-c3nc(-c4cccnc4)no3)c2CO1 (stereo not drawn)	4.5µM*
O=C(c1ccc(F)cc1)N1CCC(OC2CCN(Cc3ccccc3)CC2)CC1	11µM*
COc1cccc(C(=O)Nc2ccc3ncnc(N4CCCCC4)c3c2)c1	i
COc1ccc(C2(C(=O)N3CCC(F)CC3)CCOCC2)cc1	13%
CCCS(=O)(=O)Nc1ccc(=O)n2c1[C@@H]1C[C@@H](CN(S(=O)(=O)c3ccc(OC)cc3)C1)C2	-4%
O=C(Cn1ncc2c3ccccc3n(Cc3ccccc3F)c2c1=O)NCCCc1ccccc1	4%
CCOC(=O)c1cnc2cc(Cl)c(OC)cc2c1Nc1ccc(Br)cc1C	8%
Fc1ccccc1OCc1nc(C2CCCNC2)no1 (stereo not drawn)	i
CC(C)NC(=O)N1CCC2(CCCCO2)CC1	-3%
O=C1OCC2(CCN(Cc3ccn[nH]3)C2)N1Cc1ccccc1 (stereo not drawn)	-9%[44.1 µM]
SMILES	Pf Dd2 growth
CCOC(=O)c1ccc(NC(=O)c2cnc3c(-c4ccc(F)cc4)c(C)nn3c2C)cc1	50%
CN1CCOc2nc(-c3ccc(Oc4ccccc4)cc3)ncc2C1=O	5µM*
O=C(Nc1ccc(F)c(F)c1)C1CCCN1S(=O)(=O)c1cccc2nsnc12 (stereo not drawn)	11µM*
COCCN(C)C[C@H]1C[C@H](CO)CN(C(=O)c2cc(C)c(C)s2)C1	-23%
COc1ccc(CN2Cc3cc(NC(=O)c4ccc(Cl)cc4)ccc3OC(C)C2=O)c(OC)c1 (stereo not drawn)	i
Cc1ccc(C)c(Nc2cc(C(=O)NCCCN(C)C3CCCCC3)c3ccccc3n2)c1	i
Cc1occc1C(=O)N1CCCC(O)(CNC(=O)N2CCOCC2)CC1 (stereo not drawn)	-6%
COc1ccc(CN2CCC3(CC2)C(=NC2CCCCC2)NC(=O)N3c2cccnc2)cc1	6%
O=C(NCc1cccc(Cl)c1)c1cc2ccc3cccnc3c2[nH]1	13µM*
Cc1cc(F)ccc1-c1cccc(COc2cnc3c(ccn3CC(=O)O)c2)c1	i
Cn1cc(S(=O)(=O)N2CCCC2)cc1C(=O)Nc1ccc(F)cc1F	-3%
O=C(CCC[C@@H]1[C@H]2CCCN3CCC[C@@H](CN1Cc1cccnc1)[C@@H]23)N1CCN(C2CCCC2)CC1	-20%
Cc1ccc(-n2nc(C(=O)N3CCN(c4cc(Cl)ccc4C)CC3)c3c4ccccc4n(C)c3c2=O)cc1	6%
COCCNc1nc2cc(C(=O)N[C@@H]3CC[C@@H](N)C3)ccc2n1C	4%
Cc1ccccc1S(=O)(=O)N1CCCC(CCC(=O)NCc2ccc(F)cc2)C1 (stereo not drawn)	-8%
Cc1ccccc1C(=O)N1CCC2(CC1)CCN(CCc1ccccc1)c1ccccc1O2	i
Cc1ccc(-n2c(C3CCN(C(=O)COc4ccc(Cl)cc4)CC3)n[nH]c2=O)cc1	0.89µM*
